Assay [1] concerns the target Estrogen receptor beta (Homo sapiens) (UniProt Q92731). The assay can be described thus: qHTS assay to identify small molecule agonists of the estrogen receptor beta (ER-beta) signaling pathway (AID 1259377; active = well fitted activation curve with a large enough effect in the signal ratio in the repeat runs, not every such curve was filed as active; the % refers to the signal ratio). A digest of the protocol: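 qHTS in ER-beta-UAS-bla HEK293T cells: 6 hr settling, then 16 hr compound at 37C, then LiveBLAzer substrate 2 h at RT before fluorescence reading.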

The nature of assay [2]: qHTS assay to identify small molecule agonists of the androgen receptor (AR) signaling pathway in the presence of an antagonist - cell viability counter screen (AID 1259379).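 Note: MDA-kb2 human breast cancer cells carrying an MMTV luciferase reporter; series mostly up to about 92 µM; nearly all actives have a fitted effect of over 25% in size.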 A digest of the protocol:
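Nilutamide-containing (3.0uM final) MDA-kb2 cultures, 3,000 cells/well, were treated with compounds across 15 concentrations. After 16 hr at 37C with no CO2, cell viability was determined by CellTiter-Fluor fluorescence in the luciferase assay wells.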

A short description of assay [3]: qHTS assay to identify small molecule antagonists of the estrogen receptor beta (ER-beta) signaling pathway - cell viability counter screen (AID 1259382). Note: series mostly up to about 92 µM; nearly all actives have a fitted effect of over 55% in size. An outline of the steps:
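Viability is scored by CellTiter-Glo luminescence (30 min, room temperature) in ER-beta-UAS-bla HEK293T wells already read for reporter fluorescence. Compound exposure lasts 16 hr at 37C alongside 1nM 17-beta-estradiol in charcoal-stripped serum medium.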

Assay [4] can be described thus: qHTS assay to identify small molecule agonists or antagonists of the thyroid stimulating hormone receptor (TSHR) signaling pathway - wild type cell line counter screen (AID 1259384; calls by dose curve). A digest of the protocol: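 Wild-type HEK293 cells were plated 18 h at 37 C/5% CO2, pin-dosed with compound plus Ro20-1724 medium, held 30 min at room temperature, then given cAMP-d2 and anti-cAMP-cryptate; fluorescence was read after 1 h. Fifteen concentrations, triplicate.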

Assay [5] is described as follows: qHTS assay to identify small molecule agonists of the estrogen receptor alpha (ER-alpha) signaling pathway in the presence of an antagonist - cell viability counter screen (AID 1259386).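 Note: series mostly up to about 92 µM; cells exposed to compounds for 22 h at 37 °C before the viability read; nearly all actives have a fitted effect of over 30% in size.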 An outline of the steps: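 In this counter screen, compound effects on VM7Luc4E2 viability were tested in the presence of the antagonist ICI-182,780 at 10.0nM final. Compounds were dosed at 15 concentrations, exposure lasted 22hr, and the CellTiter-Fluor signal was read.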

Assay [6] deals with Progesterone receptor (Homo sapiens) (UniProt P06401). The assay can be described thus: qHTS assay to identify small molecule agonists of the progesterone receptor (PR) signaling pathway (AID 1346784; calls by dose curve; note: nearly all actives have a fitted effect of over 30% in size). A digest of the protocol:
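Fluorescence from LiveBLAzer B/G FRET substrate cleavage (2 hr, RT) reported PR activation in PR-UAS-bla HEK 293T cells treated 16 hr at 37C/5% CO2 with compounds; medium contained 2% charcoal-stripped FBS.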

Assay [7] can be described thus: qHTS assay to identify small molecule antagonists of the progesterone receptor (PR) signaling pathway - cell viability counter screen (AID 1346798). Note: series mostly up to about 92 µM; nearly all actives have a fitted effect of over 50% in size. A digest of the protocol: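 CellTiter-Glo luminescence; PR-UAS-bla HEK293T, 3,000 cells/well; compound + R5020, 16 hr, 37C/5% CO2; 30 min RT before read.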
Assay [8] in a line: qHTS assay to identify small molecule agonists of the progesterone receptor (PR) signaling pathway - cell viability counter screen (AID 1346799; calls by dose curve; note: nearly all actives have a fitted effect of over 45% in size). An outline of the steps:
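In parallel with the beta-lactamase readout, cytotoxicity toward PR-UAS-bla HEK293T cells was measured by CellTiter-Glo luminescence following 16 hr compound incubation in 2% charcoal-stripped FBS medium.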

Assay [9] in a line: qHTS assay to identify small molecule agonists of the TGF-beta/Smad signaling pathway - cell viability counter screen (AID 1346829). Note: top concentration of the series differs between compounds; nearly all actives have a fitted effect of over 45% in size. An outline of the steps:
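HEK 293T SBE-bla line, 5 hr compound exposure at 37 C, multiplexed CellTiter-Glo viability read by luminescence.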

Assay [10] concerns the target Thyrotropin-releasing hormone receptor (Homo sapiens) (UniProt P34981). Description: qHTS assay to identify small molecule antagonists of the thyrotropin-releasing hormone receptor (TRHR) signaling pathway (AID 1346877; active = well fitted inhibition curve with a large enough effect in the repeat runs, not every such curve was filed as active; note: series mostly up to about 51 µM). A digest of the protocol: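 Kinetic fluorescence (3 min, 1 s resolution) following stimulation with TRH at 1 nM final; HEK293 cells bearing human TRHR; 5 min compound preincubation at RT; concentration-response over 15 points, triplicates.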

Assay [11] has the same target. The assay can be described thus: qHTS assay to identify small molecule agonists of the thyrotropin-releasing hormone receptor (TRHR) signaling pathway (AID 1346891; calls by dose curve;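 note: HEK293 cells expressing TRHR with calcium dye readout; series mostly up to about 58 µM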). An outline of the steps: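 Compounds were tested as agonists at 15 concentrations, in triplicate, on TRHR-Hek293 cells; calcium-sensitive dye fluorescence was recorded for 3 min following addition.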

The nature of assay [12]: qHTS assay to identify small molecule antagonists of the sonic hedgehog signaling (Shh) pathway (AID 1259369; calls by dose curve; note: nearly all actives have a fitted effect of over 45% in size). A digest of the protocol:
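Stable Gli1-Luc reporter NIH/3T3 clone; quantitative HTS in stimulated mode with conditioned medium. Luminescence measured after 24hr compound treatment at 37 C.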

The nature of assay [13]: qHTS assay to identify small molecule agonists of the estrogen receptor beta (ER-beta) signaling pathway - cell viability counter screen (AID 1259380). Note: nearly all actives have a fitted effect of over 30% in size. Note: potency is the fitted concentration of half-maximal effect. An outline of the steps:
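Steps: plate ER-beta-UAS-bla HEK293T cells, rest 6 hr; add compounds in DMSO; incubate 16 hr at 37C, 5% CO2; add FRET substrate 2 hr; add CellTiter-Glo, wait 30 min at room temperature; read luminescence.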

Assay [14] deals with Thyrotropin receptor (Homo sapiens) (UniProt P16473). Description: qHTS assay to identify small molecule antagonists of the thyroid stimulating hormone receptor (TSHR) signaling pathway (AID 1259385; calls by dose curve; note: nearly all actives have a fitted effect of over 20% in size). An outline of the steps: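 TSHR-HEK293 cells were plated and held 18 h at 37C/5% CO2, then given compound plus Ro20-1724 and stimulated with TSH at 1.5 ng/mL final. After 30 min at room temperature, cAMP was detected with cAMP-d2/anti-cAMP-cryptate (1 h) by fluorescence.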
Thyrotropin receptor (Homo sapiens), sequence (P16473 whole entry, looked up): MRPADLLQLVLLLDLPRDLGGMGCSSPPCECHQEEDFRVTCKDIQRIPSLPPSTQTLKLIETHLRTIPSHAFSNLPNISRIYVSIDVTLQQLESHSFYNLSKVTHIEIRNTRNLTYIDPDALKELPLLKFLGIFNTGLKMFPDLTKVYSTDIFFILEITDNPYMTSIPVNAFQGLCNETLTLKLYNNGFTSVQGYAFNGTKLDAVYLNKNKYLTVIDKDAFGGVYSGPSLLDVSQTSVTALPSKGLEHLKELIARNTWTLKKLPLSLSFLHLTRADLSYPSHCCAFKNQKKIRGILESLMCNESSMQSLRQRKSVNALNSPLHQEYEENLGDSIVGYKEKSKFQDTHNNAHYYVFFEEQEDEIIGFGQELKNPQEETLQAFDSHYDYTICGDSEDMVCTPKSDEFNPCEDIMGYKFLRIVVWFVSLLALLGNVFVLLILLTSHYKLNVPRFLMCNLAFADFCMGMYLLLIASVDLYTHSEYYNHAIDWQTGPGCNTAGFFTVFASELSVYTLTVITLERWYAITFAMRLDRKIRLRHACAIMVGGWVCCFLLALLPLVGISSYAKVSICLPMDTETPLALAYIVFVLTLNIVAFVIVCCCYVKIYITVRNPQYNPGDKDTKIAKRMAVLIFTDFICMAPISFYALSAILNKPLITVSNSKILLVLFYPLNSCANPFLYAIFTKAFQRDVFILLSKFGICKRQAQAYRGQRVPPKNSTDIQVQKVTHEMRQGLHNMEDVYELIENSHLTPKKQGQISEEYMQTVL

Assay [15] addresses Progesterone receptor (Homo sapiens) (UniProt P06401). Description: qHTS assay to identify small molecule antagonists of the progesterone receptor (PR) signaling pathway (AID 1346795; active = well fitted inhibition curve with a large enough effect in the signal ratio in the repeat runs, not every such curve was filed as active; the % refers to the signal ratio). A digest of the protocol:
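Fluorescence intensity measured 2 hr after adding beta-lactamase FRET substrate to PR-UAS-bla HEK293T cells that had been co-treated 16 hr with compound and 1 nM R5020 (final concentration) in 2% charcoal-stripped FBS.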

Assay [16] in a line: qHTS assay to identify small molecule agonists of the TGF-beta/Smad signaling pathway (AID 1346859; active = well fitted activation curve with a large enough effect in the signal ratio in the repeat runs, not every such curve was filed as active; the % refers to the signal ratio; note: series mostly up to about 77 µM). A digest of the protocol: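 After overnight seeding, SBE-bla HEK 293T cells are dosed with compounds in DMSO and kept 5 hr at 37 C, 5% CO2. LiveBLAzer-type FRET substrate is then applied for 2 hr at room temperature.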
Assay [17] has as its target Estrogen receptor beta (Homo sapiens) (UniProt Q92731). Description: qHTS assay to identify small molecule antagonists of the estrogen receptor beta (ER-beta) signaling pathway (AID 1259378; active = well fitted inhibition curve with a large enough effect in the signal ratio in the repeat runs, not every such curve was filed as active; the % refers to the signal ratio). An outline of the steps: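 ER-beta-UAS-bla HEK293T (GripTite) cells in 2% charcoal-stripped FBS medium were preincubated 6 hr at 37C, dosed with compound, then stimulated with 1 nM E2 (final) for 16 hr; beta-lactamase reporter read by B/G FRET fluorescence after 2 hr substrate loading.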

The target of assay [18] is Androgen receptor (Homo sapiens) (UniProt P10275). Description: qHTS assay to identify small molecule agonists of the androgen receptor (AR) signaling pathway in the presence of an antagonist (AID 1259381; calls by dose curve; note: nearly all actives have a fitted effect of over 15% in size). A digest of the protocol: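 Reporter-gene luminescence from MDA-kb2 cells exposed 16hr at 37C (0% CO2) to 15-point compound titrations with 3.0uM final nilutamide as AR antagonist.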
Androgen receptor (Homo sapiens), sequence (P10275 whole entry, looked up): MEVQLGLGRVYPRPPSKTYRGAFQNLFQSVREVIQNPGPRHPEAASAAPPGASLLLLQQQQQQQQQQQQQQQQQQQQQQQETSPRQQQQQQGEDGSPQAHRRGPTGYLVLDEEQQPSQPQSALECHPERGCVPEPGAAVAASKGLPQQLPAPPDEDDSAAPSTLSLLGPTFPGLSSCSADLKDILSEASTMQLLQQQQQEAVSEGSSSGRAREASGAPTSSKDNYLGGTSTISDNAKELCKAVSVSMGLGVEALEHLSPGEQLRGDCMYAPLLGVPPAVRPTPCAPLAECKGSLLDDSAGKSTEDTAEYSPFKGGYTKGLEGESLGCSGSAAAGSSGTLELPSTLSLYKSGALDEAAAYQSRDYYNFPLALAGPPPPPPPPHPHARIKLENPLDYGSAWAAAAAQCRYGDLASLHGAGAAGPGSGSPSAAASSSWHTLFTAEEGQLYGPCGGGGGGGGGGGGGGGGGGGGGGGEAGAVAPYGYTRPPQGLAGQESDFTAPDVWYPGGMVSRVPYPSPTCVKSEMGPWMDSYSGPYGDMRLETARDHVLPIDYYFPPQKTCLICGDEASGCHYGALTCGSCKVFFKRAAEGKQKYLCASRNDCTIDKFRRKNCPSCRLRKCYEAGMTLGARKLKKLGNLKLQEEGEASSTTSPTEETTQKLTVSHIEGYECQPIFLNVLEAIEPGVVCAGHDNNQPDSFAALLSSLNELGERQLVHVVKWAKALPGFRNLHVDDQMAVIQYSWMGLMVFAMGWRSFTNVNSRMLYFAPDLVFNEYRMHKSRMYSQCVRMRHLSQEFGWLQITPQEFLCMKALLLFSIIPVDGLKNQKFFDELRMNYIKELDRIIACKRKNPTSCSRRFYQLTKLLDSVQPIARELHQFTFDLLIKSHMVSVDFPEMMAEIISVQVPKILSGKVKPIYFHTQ

The target of assay [19] is Estrogen receptor (Homo sapiens) (UniProt P03372). The assay can be described thus: qHTS assay to identify small molecule agonists of the estrogen receptor alpha (ER-alpha) signaling pathway in the presence of an antagonist (AID 1259383; calls by dose curve; note: top concentration of the series differs between compounds; nearly all actives have a fitted effect of over 15% in size). A digest of the protocol: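 Readout was ERE-driven luciferase luminescence in VM7Luc4E2 cells, which express full-length ER-alpha endogenously. Compounds were tested at 15 concentrations for 22hr alongside 10.0nM ICI-182,780 (final concentration).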
Estrogen receptor (Homo sapiens), sequence (P03372 whole entry, looked up): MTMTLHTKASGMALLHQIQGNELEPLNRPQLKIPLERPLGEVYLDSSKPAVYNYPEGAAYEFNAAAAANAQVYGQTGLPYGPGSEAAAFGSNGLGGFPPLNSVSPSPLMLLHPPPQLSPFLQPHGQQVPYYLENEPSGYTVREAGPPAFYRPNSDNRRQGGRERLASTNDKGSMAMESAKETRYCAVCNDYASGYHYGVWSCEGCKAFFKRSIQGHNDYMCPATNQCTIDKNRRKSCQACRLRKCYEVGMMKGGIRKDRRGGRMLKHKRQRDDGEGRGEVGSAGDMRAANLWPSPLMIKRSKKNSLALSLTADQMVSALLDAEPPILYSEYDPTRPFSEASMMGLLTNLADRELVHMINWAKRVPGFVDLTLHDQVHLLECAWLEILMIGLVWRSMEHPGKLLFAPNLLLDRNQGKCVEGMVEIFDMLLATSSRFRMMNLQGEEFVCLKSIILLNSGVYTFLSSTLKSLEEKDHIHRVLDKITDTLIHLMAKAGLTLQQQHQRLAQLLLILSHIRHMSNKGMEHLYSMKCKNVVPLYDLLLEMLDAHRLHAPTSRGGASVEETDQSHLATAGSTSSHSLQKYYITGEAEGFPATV

Assay [20] is described as follows: qHTS assay to identify small molecule antagonists of the TGF-beta/Smad signaling pathway - cell viability counter screen (AID 1346824). Note: nearly all actives have a fitted effect of over 50% in size. An outline of the steps:
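SBE-bla HEK 293T cells were plated overnight at 37 C, then given compounds in DMSO plus TGF-beta1 (added as 0.25 ng/mL solution) for 5 hr. After the bla read, CellTiter-Glo was added to the same wells and luminescence read after 30 min at room temperature.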

Structures are written as SMILES. Records with an inconclusive call do not appear. More than one record can exist for a structure, and the calls need not agree. Calls of active or inactive are those of the source. Unless noted, calls come from the whole dose curve; as a rule, active = well fitted curve in the direction sought with a large enough effect in the repeat runs; inconclusive = weak or mixed curves; inactive = no such curve, though single readings can be large; an effect the other way counts as inactive or inconclusive.

Estrogen receptor beta (Homo sapiens), sequence (Q92731 whole entry, looked up): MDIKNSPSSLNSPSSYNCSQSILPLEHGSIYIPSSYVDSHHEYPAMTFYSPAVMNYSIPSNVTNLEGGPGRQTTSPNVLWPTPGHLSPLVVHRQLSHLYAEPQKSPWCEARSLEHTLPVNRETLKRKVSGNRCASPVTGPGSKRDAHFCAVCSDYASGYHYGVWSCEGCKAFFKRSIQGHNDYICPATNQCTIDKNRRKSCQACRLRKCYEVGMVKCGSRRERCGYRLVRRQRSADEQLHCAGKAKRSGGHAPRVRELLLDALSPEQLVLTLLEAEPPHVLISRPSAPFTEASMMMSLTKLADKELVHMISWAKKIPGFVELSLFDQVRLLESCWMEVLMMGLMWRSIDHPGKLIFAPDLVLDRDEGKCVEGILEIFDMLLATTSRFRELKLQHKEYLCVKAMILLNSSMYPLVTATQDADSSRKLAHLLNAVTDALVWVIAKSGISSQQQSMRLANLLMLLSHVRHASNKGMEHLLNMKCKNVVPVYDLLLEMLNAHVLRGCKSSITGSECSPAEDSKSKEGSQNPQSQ
Progesterone receptor (Homo sapiens), sequence (P06401 whole entry, looked up): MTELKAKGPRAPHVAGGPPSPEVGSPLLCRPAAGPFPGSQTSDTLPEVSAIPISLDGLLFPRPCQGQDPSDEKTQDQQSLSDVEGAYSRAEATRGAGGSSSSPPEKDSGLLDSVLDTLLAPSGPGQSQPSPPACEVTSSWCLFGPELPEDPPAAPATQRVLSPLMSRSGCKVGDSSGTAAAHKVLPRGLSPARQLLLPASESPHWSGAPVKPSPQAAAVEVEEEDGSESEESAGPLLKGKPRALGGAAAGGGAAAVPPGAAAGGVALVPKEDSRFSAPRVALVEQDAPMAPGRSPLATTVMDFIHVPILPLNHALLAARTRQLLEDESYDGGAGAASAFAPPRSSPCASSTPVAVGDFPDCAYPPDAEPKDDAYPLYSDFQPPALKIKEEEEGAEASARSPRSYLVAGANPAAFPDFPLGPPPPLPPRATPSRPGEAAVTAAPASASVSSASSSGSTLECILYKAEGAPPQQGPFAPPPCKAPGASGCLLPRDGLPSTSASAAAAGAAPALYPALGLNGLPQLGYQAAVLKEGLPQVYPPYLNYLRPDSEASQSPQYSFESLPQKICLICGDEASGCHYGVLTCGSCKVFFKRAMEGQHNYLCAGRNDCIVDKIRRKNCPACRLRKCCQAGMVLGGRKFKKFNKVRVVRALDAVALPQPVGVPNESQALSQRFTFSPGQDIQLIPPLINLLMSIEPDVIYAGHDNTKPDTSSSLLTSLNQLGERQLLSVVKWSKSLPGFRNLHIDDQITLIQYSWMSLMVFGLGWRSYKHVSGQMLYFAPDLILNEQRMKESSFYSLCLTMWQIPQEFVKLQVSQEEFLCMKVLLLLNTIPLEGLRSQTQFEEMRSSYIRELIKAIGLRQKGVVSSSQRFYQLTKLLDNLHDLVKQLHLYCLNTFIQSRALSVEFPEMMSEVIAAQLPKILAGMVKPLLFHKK
Thyrotropin-releasing hormone receptor (Homo sapiens), sequence (P34981 whole entry, looked up): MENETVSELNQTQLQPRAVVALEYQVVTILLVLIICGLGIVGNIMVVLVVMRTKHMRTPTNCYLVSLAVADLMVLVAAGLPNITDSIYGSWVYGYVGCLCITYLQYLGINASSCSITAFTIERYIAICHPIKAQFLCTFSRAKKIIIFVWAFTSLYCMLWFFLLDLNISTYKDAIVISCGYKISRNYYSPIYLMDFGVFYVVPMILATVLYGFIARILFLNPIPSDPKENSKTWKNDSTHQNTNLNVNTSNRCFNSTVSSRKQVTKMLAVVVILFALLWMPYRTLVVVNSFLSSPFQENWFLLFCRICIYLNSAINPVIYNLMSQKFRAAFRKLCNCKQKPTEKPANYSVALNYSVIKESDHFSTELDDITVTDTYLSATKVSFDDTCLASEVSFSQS

In the case of `CC#C[C@]1(O)CC[C@H]2[C@@H]3CCC4=CC(=O)CCC4=C3[C@@H](c3ccc(N(C)C)cc3)C[C@@]21C`, the Potency entry in assay [1], in [2], in [3], in assay [5], in assay [6] and in [7] was “inactive” in each case. Also, the Potency result in [8], in [9] and in [11] was “inactive” each time. The outcome in assay [4] and in assay [10] was inactive.
Regarding `CC(C)(N=C=O)c1cccc(C(C)(C)N=C=O)c1`, the Potency result in assay [12], in [2], in assay [3], in assay [5], in assay [6] and in assay [15] was “inactive” in each case. For the same molecule, the Potency entry in [7], in assay [8], in [9] and in assay [11] was “inactive” throughout. Besides, the Potency in assay [13] is 68 µM (active) and inactive. Also, the result in assay [4], in [14], in [16] and in assay [10] was inactive.
As for `CC(C)Cc1ccccc1`, the Potency entry in [12], in assay [2], in assay [13], in [3], in assay [5] and in assay [6] was “inactive” throughout. The Potency entry in assay [15], in [7], in assay [8], in assay [9] and in [11] was “inactive” each time. Further, the call in assay [4], in assay [14], in assay [16] and in assay [10] was inactive.
On to `C=C(C)C(=O)OCCCCCC`, for which the Potency entry in [12], in assay [2], in assay [13], in assay [3], in assay [5] and in assay [6] was “inactive” in each case. Also, the Potency entry in assay [15], in assay [7], in [8], in assay [9] and in assay [11] was “inactive” each time. Further, the outcome in assay [4], in [14], in assay [16] and in assay [10] was inactive.
On to `Cc1cc(=O)[nH]c(C(C)C)n1`, for which the Potency result in [12], in assay [17], in assay [2], in assay [13], in assay [18] and in assay [3] was “inactive” in each case. For the same molecule, the Potency entry in assay [19], in assay [5], in [6], in assay [15], in assay [7] and in assay [8] was “inactive” throughout. The Potency entry in [20], in assay [9] and in [11] was “inactive” in each case. Besides, the molecule was classed as inactive in assay [4], in [14], in assay [16] and in assay [10].
With `CCOC(=O)/C=C\C(=O)OCC`, the Potency result in assay [12], in [2], in assay [13], in assay [3], in [19] and in assay [5] was “inactive” throughout. The Potency result in assay [6], in assay [15], in [7], in assay [8], in assay [20] and in assay [9] was “inactive” throughout. Further, the Potency entry in assay [11] is “inactive”. For the same molecule, the result in assay [4], in assay [16] and in assay [10] was inactive.

The values above are taken from PubChem BioAssay (Tox21).
